Screening data: PubChem, National Center for Advancing Translational Sciences (NCATS)
ATXN2 expr inh = inhibitors of ATXN2 expression. HEK-293 ATXN2-luciferase reporter, luminescence, 24 h. Potency, µM (highest dose often 57 µM), for the others: at the top dose activity change, negative = inhibition, actives largely listed as inhibitors. hit rate 0.72% among 360,000. AID 1745845; note: % is set by controls: 0 for no effect and ±100 for the full control effect; nearly all actives have a fitted effect of over 55% in size
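qHTS (up to 57 uM final) was run with 24 h compound exposure of reporter cells at 37 °C. Each well was multiplexed: SteadyGlo luminescence measured ATXN2-luciferase expression after a fluorogenic Gly-Phe-AFC viability readout (25 uM final).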
TGFb inhibitor = blocks TGF-b signaling. HepG2 CAGA-GFP TGF-b/SMAD3 reporter, GFP fluorescence, 18 h; TGF-beta stimulated, 500 pg/mL final. Potency, µM (doses to about 46.1 µM), inactives show at the top dose activity, negative = inhibition, actives largely listed as inhibitors. hit rate 1.2% among 410,000; note: % is set by controls: 0 for no effect and ±100 for the full control effect; nearly all actives have a fitted effect of over 65% in size
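HEPG2 CAGA-GFP cells (1000/well, DMEM with 1% FBS) were pre-incubated 2 h at 37 degrees C, given compound by pin tool, then stimulated with TGF-beta at 500 pg/mL final for 18 h before per-cell GFP fluorescence imaging.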
ATXN viability = cell viability loss in ATXN counter-screen. S2 cells (HEK-293 line with an ATXN2-luciferase reporter) viability, CellTiter-Fluor protease fluorescence, 24 h. Potency, µM (titrated, usually from 56.7 µM), hits mostly cytotoxic. hit rate 0.49% among 400,000; note: nearly all actives have a fitted effect of over 40% in size
HepG2 tox = counter-screen for TGF-b inhibitors: cytotoxicity in HepG2 cells. HepG2 CAGA-GFP viability, ATP luminescence, 18 h. Potency, µM (series often up to 46.1 µM), inactives show at the top dose activity change, negative = cytotoxicity, actives largely listed as cytotoxic. hit rate 0.76% among 410,000. AID 588856
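HepG2 CAGA-GFP cells (1000/well, DMEM with 1% FBS) received compound, then TGF-beta at 500 pg/mL final, and were incubated 18 hours at 37 degrees C. Viability was read by CellTiter-Glo luminescence. Media-only wells were set as complete cell-killing and DMSO as no toxicity.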
TDP1 cell CPT = growth inhibition of DT40 Tdp1-/-;hTDP1 cells with camptothecin (screen for TDP1 inhibitors) | chicken DT40 Tdp1-/-;hTDP1 cells + 20 nM CPT, ATP luminescence, 48 h | Potency, µM (highest dose often 46.2 µM), without a hit: at the highest dose activity change, negative = growth inhibition, actives largely listed as inhibitors | hit rate 12% among 420,000 | AID 686979; note: % is set by controls: 0 for no effect and ±100 for the full control effect; nearly all actives have a fitted effect of over 55% in size
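Chicken DT40 Tdp1-/- cells complemented with human TDP1, 400 cells/well, exposed to compounds plus 20 nM camptothecin for at least 48 h at 37 C; viability read as ATP content by CellTiter-Glo luminescence.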
DT40 TDP1 no CPT = qHTS for Inhibitors of human tyrosyl-DNA phosphodiesterase 1 (TDP1): qHTS in cells in absence of CPT | DT40 Tdp1-/- hTDP1 cells, no CPT, ATP luminescence, 48 h | Potency, µM (doses to about 46.2 µM), for the others: at the top dose activity change, negative = growth inhibition, usual class: inhibitors | hit rate 15% among 420,000; note: % is set by controls: 0 for no effect and ±100 for the full control effect; nearly all actives have a fitted effect of over 55% in size
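Chicken DT40 Tdp1-/- cells stably complemented with human TDP1 were seeded at 400 cells/well with DMSO in place of 20 nM camptothecin. After compound pinning, cells grew at least 48 hr at 37 °C; viability read by CellTiter-Glo luminescence.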
* marks the source's active call; other numbers are inactive results; i = inactive; u = inconclusive; x = no result shown; [ ] = another dose, or the depositor's remark. Most compounds without a hit are left out; they make up all but 17% or so of the library. Calls come from the whole dose curve; as a rule, active = well fitted curve in the direction sought with a large enough effect; inconclusive = small, poorly fitted or top-dose-only effect, or another doubt; inactive = no such curve, though single readings can be large; an effect the other way counts as inactive or inconclusive. Potency is the fitted concentration of half-maximal effect.

SMILES | ATXN2 expr inh | TGFb inhibitor | ATXN viability | HepG2 tox | TDP1 cell CPT | DT40 TDP1 no CPT
COc1cccc(CN(C(=O)c2oc3cc(C)ccc3c2C)C2CCS(=O)(=O)C2)c1 (centres undefined) | x | -14% | x | -14% | u | 18µM*
COc1ccccc1C(=O)OCc1cc(=O)n2ccsc2n1 | 26% | -11% | i | 3% | 2% | -5%
CCOC(=O)c1nc(-c2ccccc2)oc1N1CCOCC1 | -16% | 9% | i | -25% | u | u
Cc1ccc2c(c1)N(C(=O)CCC(=O)NCC(C)c1ccccc1)CC(C)O2 (centres undefined) | -12% | -1% | i | -7% | u | u
COc1ccc(-c2noc(CNC(=O)COc3cccc(C)c3C)n2)cc1 | x | u | x | -20% | u | 21µM*
O=C(/C=C/c1ccc(C(F)(F)F)cc1)OC(C(=O)NC1CC1)c1ccccc1 (centres undefined) | x | -3% | x | -1% | u | u
CC(C)(C)NC(=O)C[C@H]1C[C@H](C(=O)N2CCCCC2)[C@@]2(C)c3[nH]c4cc(-c5ccco5)ccc4c3CCN2C1=O | u | u | u | -28% | u | 26µM*
O=C(NCC12CC3CC(CC(C3)C1)C2)c1cc2n(n1)C(C(F)(F)F)CC(c1ccco1)N2 (centres undefined) | 4% | -19% | i | -104% | 10µM* | 15µM*
COc1ccccc1NC(=S)NN=C(C)c1ccccn1 | -57% | u | u | -17% | 0.013µM* | 0.15µM*
Nc1ccccc1Sc1nc2ccccc2[nH]1 | -4% | -27% | i | -21% | 13µM* | 15µM*
CSc1ccc(CN(C)C(=O)c2ccc(S(=O)(=O)Nc3ccccc3)cc2)cc1 | -13% | u | i | -44% | 18µM* | 21µM*
N=c1ccn(CC(=O)c2ccc(-c3ccccc3)cc2)cc1 | 3µM* | u | i | -26% | 4.6µM* | 2.9µM*
Cc1noc(C)c1COc1ccccc1C(=O)N1CCN(S(=O)(=O)c2ccccc2Br)CC1 | x | u | u | -24% | 16µM* | 21µM*
NC(=O)c1ccc(NC(=O)COC(=O)c2ccc(Br)c(S(=O)(=O)N3CCOCC3)c2)cc1 | -3% | -2% | i | 3% | -9% | -1%
C/C(=N\NC(=O)c1cccc(N/N=C(\C)c2ccccc2)c1)c1ccccc1 | 22% | 19% | i | 20% | -1% | u
O=C(CCNC(=O)c1ccccc1)NNC(=O)COc1ccccc1Cl | 6% | 0% | i | 1% | -3% | -1%
CCOc1ccc(S(=O)(=O)NCCc2csc3nc(-c4ccc(F)cc4)nn23)cc1 | x | u | x | -29% | 12µM* | 6.5µM*
CN(C)c1ccc(C(=O)NCCCCCCC(=O)NO)cc1 | 171% | x | x | x | x | x
Cc1ccc(C2=NN(CC(=O)NCCc3ccc(Cl)cc3)C(=O)CC2)cc1 | x | 11µM* | x | -31% | u | u
COc1ccccc1CCc1nc2ccccc2n1C1CCN(C(=O)c2cn3ccsc3n2)CC1 | x | x | i | x | 9%[9.04 µM] | -8%
COc1ccc(C2NC(C(=O)O)Cc3c2[nH]c2ccccc32)cc1CN1CCN(c2ccc(F)cc2)CC1 (centres undefined) | -24% | -14% | i | -5% | -13% | 2%
COc1cc2c(=O)c(C(=O)c3ccc(F)cc3)cn(Cc3cccc(F)c3)c2cc1OC | -14% | -19% | u | 0% | 21µM* | 16µM*
Cc1ccccc1C(=O)Nc1cc2c(cc1N1CCCCC1)n(C)c(=O)n2C | u | u | u | -43% | -82% | 12µM*
COc1ccc(OCCCCOc2ccccc2Cl)cc1 | 9% | 6% | i | 3% | 1% | -5%
NC(N)=NS(=O)(=O)c1ccc(NC(=S)NC(=O)c2ccc3c(c2)OCO3)cc1 | x | -8% | i | 7% | 0% | 1%
SMILES | ATXN2 expr inh | TGFb inhibitor | ATXN viability | HepG2 tox | TDP1 cell CPT | DT40 TDP1 no CPT
CCN(C(=O)c1cc2c(s1)-c1c(C)cccc1OC2)c1ccccc1F | 11% | u | i | -5% | 21µM* | 21µM*
CC(=O)N[C@H]1[C@H](OC2CCCCC2)O[C@H](COC(C)=O)[C@@H](OC(C)=O)[C@@H]1OC(C)=O | x | 9% | u | 1% | 18% | 9%
Cn1c(OCc2ccc3c(c2)OCO3)nc2c1c(=O)n(Cc1cccc(Cl)c1)c(=O)n2C | 5% | 16% | i | 10% | u | 10µM*
Cc1ccc(S(=O)(=O)N2CCOCC2)cc1NC(=O)CNCc1ccc(Cl)cc1Cl | x | u | i | -2% | u | 16µM*
CCOC(=O)c1c(-c2ccc(-c3ccccc3)cc2)csc1NC(=O)CCN1CCOCC1 | -28% | u | i | -4% | 18µM* | 15µM*
Cc1ccc(NC(=O)c2nc(S(C)(=O)=O)ncc2N(Cc2cccc(F)c2)Cc2ccco2)cc1C | 1% | 13% | i | -28% | u | u
Cc1cccc2sc(N(CCCN(C)C)C(=O)c3ccc(S(=O)(=O)N4CCc5ccccc5C4)cc3)nc12 | -28% | 8% | u | -30% | 4.1µM* | 6.5µM*
COc1ccccc1NC(=O)N1CC(=O)Nc2sc3c(c2C1c1ccccc1)CCCC3 (centres undefined) | x | 9% | x | -21% | 23µM* | 18µM*
O=C1[C@H](Oc2ccccc2)[C@@H](c2ccccc2)N1c1ccncc1 | u | u | x | -50% | u | 23µM*
O=C(CNC(=O)Cc1ccccc1)N=Nc1c(O)n(Cc2ccc3c(c2)OCO3)c2ccccc12 | -17% | -9% | i | 9% | u | -9%
Cn1nnnc1SCCCNCc1cccc(OCc2ccccc2)c1 | -11% | 2% | u | -23% | u | u
